Experimental data taken from PubChem BioAssay AID1508619 (National Center for Advancing Translational Sciences (NCATS), 2020).
Results filed as inconclusive are left out. A call without a number means that no potency is given here. Active and inactive are the calls of the source. Calls follow the shape of the dose curve; as a rule, active = well fitted inhibition curve with a large enough effect; inconclusive = small, poorly fitted or top-dose-only effect; inactive = no such curve, though single readings can be large or run the other way.

assay: Counterscreen qHTS for Identification of Calcium Integrin Binding Protein 1 (CIB1) Competitor; conditions: series mostly up to 114 µM
Method in brief: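 Compounds (final up to 114 uM) preincubated 15 min at room temperature with 1 uM CIB1-GST in calcium-containing HEPES pH 7.4 buffer; 100 nM scrambled FITC peptide added, and fluorescence polarization (480/540) measured after another 15 min.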
Potency is read from the fitted curve at half-maximal effect.

| SMILES | Potency |
| --- | --- |
| CC(C)(O)CCc1ccc(OCc2cc(-c3cccc(OC(F)F)c3)c3ncccc3c2)cc1 | inactive |
| O=C1CCC2=C1C1(CCCC1)N=C(Nc1nc3ccccc3o1)N2 | inactive |
| CCCCCCCCOc1ccccc1C(=O)Nc1ccc(C(=O)OCC[N+](C)(CC)CC)cc1 | inactive |
| Fc1ccc(NC(=S)Nc2nnc(-c3ccncc3)s2)cc1C(F)(F)F | inactive |
| O=C1CCCC2=C1C(c1ccn[nH]1)N=C(Nc1nc3ccccc3o1)N2 (stereo not drawn) | inactive |
| Cc1ccccc1NC(=O)CN1C(=O)N/C(=C\c2cn(-c3cccc(C(=O)O)c3)cn2)C1=O | inactive |
| C[C@H]1COC2=C1C(=O)C(=O)c1c2ccc2c1CCCC2(C)C | inactive |
| N#Cc1cnc(NS(=O)(=O)c2ccc(NC(=O)Cc3ccc(F)c(Cl)c3)cc2)s1 | inactive |
| O=Cc1c(-c2ccccc2)no[n+]1[O-] | inactive |
| Cc1ccc2nc3sc(C(=O)NCc4ccco4)cc3cc2c1 | inactive |
| CN(C(=O)c1cccs1)c1cccnc1 | 44.7 µM (active) |
| CCCCCCCCCCCCCCCC[N+](C)(C)CCN(Cc1ccc(OC)cc1)c1ncccn1 | inactive |
| CCOc1ccc2nc3cc(N)ccc3c(N)c2c1 | 31.6 µM (active) |
| CCOC(=O)c1c(-c2ccc(C)o2)csc1NC(=O)CSc1nnnn1-c1ccccc1 | inactive |
| CCc1oc2ccccc2c1C(=O)c1cc(I)c(O)c(I)c1 | 100 µM (active) |
| Oc1cccc2cc(C3CC3)cnc12 | inactive |
| COc1cc(C(=O)NS(=O)(=O)c2ccccc2C)ccc1Cc1cn(C)c2ccc(NC(=O)OC3CCCC3)cc12 | inactive |

| SMILES | Potency |
| --- | --- |
| CCOc1ccc(CCNC(=O)c2ccc(N3N=C(C)CC3=O)cc2)cc1OCC | inactive |
| CN1CCC(N(Cc2cccs2)c2ccccc2)CC1 | inactive |
| O=C(Cc1ccc(Cl)c(Cl)c1)Nc1ccc(S(=O)(=O)Nc2cccc(C(=O)O)c2)cc1 | inactive |
| Cc1ccc(S(=O)(=O)Nc2ccc(Br)cc2C(=O)Nc2nc(-c3ccccc3)cs2)cc1 | inactive |
| OCCOCCN1CCN(C(c2ccccc2)c2ccc(Cl)cc2)CC1 (stereo not drawn) | inactive |
| NS(=O)(=O)c1ccc(Nc2nc(-c3ccccc3)cs2)cc1 | 44.7 µM (active) |
| O=c1c(O)c(-c2ccc(O)c(O)c2)oc2cc(O)cc(O)c12 | inactive |
| Cc1cnc(-c2ccccc2C(C)C)nc1NCc1ccc(-c2ccc(F)nc2)cc1 | 44.7 µM (active) |
| O=S(=O)(Nc1nccs1)c1ccc(Nc2nc(-c3ccccc3)cs2)cc1 | 50.1 µM (active) |
| NC(=O)c1ccnc2c(O)cccc12 | inactive |
| COC(=O)c1ccc2c(c1)S(=O)(=O)N=C2Sc1cc(C)ccc1C | inactive |
| Cc1ccc(S(=O)(=O)Nc2cnccc2C(=O)Nc2nc(-c3ccc(Cl)cc3)cs2)cc1 | inactive |
| CC(C)(C)c1ccc(SC2=NS(=O)(=O)c3ccccc32)cc1 | inactive |
| COc1ccccc1Nc1cc2ccccc2c(=O)[nH]1 | 35.5 µM (active) |
| Cc1ccc(S(=O)(=O)Nc2cnccc2C(=O)Nc2ccc(-c3nn[nH]n3)cc2)cc1 | inactive |
| CN(C)c1cnc2c(O)cccc2c1 | inactive |
